Compound activity: PubChem, National Center for Advancing Translational Sciences (NCATS)
Compounds with a hit are over-represented: about 2.8% of the library has one in this group of screens.
PTHR1 agonist – agonists of human PTHR1 parathyroid hormone receptor | Potency, µM (titrated, usually from 115 µM), for inactives: at the highest dose activation, actives largely listed as activators | AID 743266 | hit rate 0.075% among 410,000 | Q03431 | HEK293 GP2 PTHR1 cells, GloSensor cAMP luminescence, 1 h; further: potency means the concentration at half of the fitted maximal effect; nearly all actives have a fitted effect of over 55% in size
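HEK-293-derived GP2 cells expressing PTHR1 and a GloSensor cAMP reporter, 3,000/well, plated overnight, given luciferin plus IBMX (each 0.5 mM as added) for 1 h at 37 °C, then compound for 1 h at 37 °C. Luminescence was read after 15 min at room temperature.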
DRD3 agonist – agonists of human D3 dopamine receptor; AID 652048; D3R DiscoveRx beta-arrestin cells, luminescence, 90 min; hit rate 0.58% among 410,000; P35462; max activation, %; in the data active means max activation above about 30%; further: 0% is about no effect
Target sequence (P35462 whole entry, looked up): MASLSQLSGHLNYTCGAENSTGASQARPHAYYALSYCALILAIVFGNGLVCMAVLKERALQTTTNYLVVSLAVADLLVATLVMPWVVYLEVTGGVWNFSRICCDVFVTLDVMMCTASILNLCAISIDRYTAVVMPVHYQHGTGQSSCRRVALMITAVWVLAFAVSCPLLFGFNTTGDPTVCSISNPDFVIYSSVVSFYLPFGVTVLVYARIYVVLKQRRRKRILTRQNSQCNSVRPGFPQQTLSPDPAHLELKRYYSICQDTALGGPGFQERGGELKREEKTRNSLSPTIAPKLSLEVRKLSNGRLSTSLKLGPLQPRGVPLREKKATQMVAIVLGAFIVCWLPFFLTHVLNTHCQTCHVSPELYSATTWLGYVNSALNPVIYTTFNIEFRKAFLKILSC
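Cells at 1500/well, incubated overnight, then treated with pinned compounds (dopamine as control) for 90 min at 37 degrees C. DiscoveRx reagent added for 30 - 60 minutes at room temperature; luminescence read.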
MBNL1-CUG inh – inhibitors of human MBNL1 binding to CUG repeat RNA; Q9NR56; TR-FRET MBNL1-His/biotin-(CUG)12 binding, 665/545 ratio; Potency, µM (titrated, usually from 57.5 µM), without a hit: top-dose activity change, negative = inhibition, hits mostly inhibitors; hit rate 0.036% among 280,000; AID 2675; active means well fitted inhibition curve with a large enough effect in the signal ratio, with a control signal flat, not every such curve was filed as active; inconclusive means small, poorly fitted or top-dose-only effect, or effect the other way, or a change in a side signal; inactive means no such curve, though single readings can be large or run the other way; the % refers to the signal ratio; further: potency means the concentration at half of the fitted maximal effect; on the % scale 0 is the no-effect control and ±100 the full control effect
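Ratiometric TR-FRET (665 over 545 nm, excitation 340 nm) tracks disruption of MBNL1-His/biotin-(CUG)12 complex after 60 min at room temperature, with compounds at 92 nM to 58 uM final.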
CBFb RUNX1 block – inhibitors of human CBF-beta and RUNX1 interaction; 230,000 tested, under 10 active; Q01196+Q13951; Potency, µM (titrated, usually from 59.8 µM), inactives show top-dose activity, negative = inhibition, actives largely listed as inhibitors; AlphaScreen CBFb-His/RUNX1-biotin binding, biochemical; AID 1477; further: % of control where 0% means no effect
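His-tagged CBF-beta and biotinylated RUNX1 (30 nM each) were premixed 20 min at room temperature, exposed to compound for 15 min, then given nickel-chelate and streptavidin AlphaScreen beads (50 ng each). After 90 min, AlphaScreen signal was read.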
a7 integrin act – activates integrin-mediated alleviation for muscular dystrophy. Potency, µM (titrated, usually from 38.3 µM), without a hit: at the top dose activation, actives largely listed as activators. hit rate 0.064% among 350,000. alpha7betagal myoblasts, beta-gal FDG fluorescence, 48 h. AID 624291;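 further: potency means the concentration at half of the fitted maximal effect; 100% = response of the positive control SU9516; nearly all actives have a fitted effect of over 60% in size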
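Alpha7betagal+/- myoblasts (passage 13) were plated 16-24 hr, then exposed to compounds (1:260 dilution of DMSO stock) for 48 hours at 37C. After MPER lysis, β-galactosidase reporter activity was read as FDG fluorescence (ex 480/em 540) after 30 minutes.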
DRD3 antagonist – blocks the human D3 dopamine receptor; P35462; D3R cells, DiscoveRx beta-arrestin luminescence, antagonist mode; active compounds read low; max response, negative = inhibition, %; hit rate 2.5% among 360,000; AID 652054; in the data active means max response below about -50%; inconclusive means no clear call, values can overlap the other calls; further: on the % scale 0 is the no-effect control and ±100 the full control effect
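Cells expressing the human receptor were seeded at 1500 cells/well, incubated overnight at 37 degrees C in 5% CO2, then exposed to library compounds with dopamine controls for 90 minutes at 37 degrees C before luminescent detection.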
* marks the source's active call; other numbers are inactive results; i = inactive; ? = inconclusive; . = no result shown; [ ] = remark or other dose. Unless noted, the call rests on the fitted dose curve; in most records, active means well fitted curve in the direction sought with a large enough effect; inconclusive means small, poorly fitted or top-dose-only effect, or another doubt; inactive means no such curve, though single readings can be large; an effect the other way counts as inactive or inconclusive.

SMILES | PTHR1 agonist | DRD3 agonist | MBNL1-CUG inh | CBFb RUNX1 block | a7 integrin act | DRD3 antagonist
C(#Cc1ccccc1)CN1CCCCC1 | 0% | -11 | -14% | 3% | -15% | ?
C[C@@H](c1ncncc1F)C(O)(Cn1cncn1)c1ccc(F)cc1F (stereo partly drawn) | . | 5 | . | . | . | .
C[C@H](CO)N1C[C@H](C)[C@@H](CN(C)C(=O)Nc2ccc(C(F)(F)F)cc2)Oc2c(cccc2N(C)C)C1=O | i | -75 | . | . | -21% | -130*
Cc1oc(=O)c(NC(=O)c2ccccc2)cc1C(N)=O | i | 0 | ? | -2% | 19% | 15
CS(=O)(=O)N1CCCCC1c1cc(C(=O)Nc2ccccc2Cl)no1 (stereo not drawn) | -20% | -6 | . | . | . | -19
Cc1ccc(C(C)C)c(OCCCNCc2cccnc2)c1 | i | -7 | -3% | 0% | -39% | ?
COc1ccc(/C=C(\NC(=O)c2ccccc2)C(=O)N2CCN(C)CC2)cc1OC | i | 4 | 0% | . | 12% | -2
COc1ccc(OCCN2CCC(C(=O)NC(c3ccc(F)cc3)c3ncccc3C)CC2)cc1 (stereo not drawn) | -20% | -14 | . | . | . | -85*
CCOC(=O)c1cnc2ccc(OCC)cc2c1N1CCN(c2ccccc2OC)CC1 | i | 34* | 12% | -15% | -24% | 69
CCc1ccc(N(C)S(=O)(=O)c2ccc3[nH]cc(C(=O)NCC4CCCO4)c(=O)c3c2)cc1 (stereo not drawn) | -35% | 4 | . | . | . | .
COc1ccc(CC(CC(=O)O)C(=O)NCc2ccccc2)cc1 (stereo not drawn) | 8% | -9 | -6% | 6% | 19% | -69*
C/C=C/c1ccc(OCCN2CCc3ccccc3C2)c(OC)c1 | -5% | -20 | 1% | -4% | -36% | -76*
Cc1cc(C(C)(C)C)ccc1OCCn1ccnc1 | -69% | 2 | 9% | -10% | -29% | -64*
COc1cc(C(=O)NCC(c2cccs2)N2CCOCC2)ccc1OCc1ccc(Cl)cc1 (stereo not drawn) | -34% | -11 | . | . | 2% | 0
CC(=O)c1cc(-c2ccccc2)n(CCC(=O)Nc2ccc(C(C)C)cc2)c1C | -38% | 6 | . | . | . | .
N[C@@H](C(=O)N[C@@H]1C(=O)N2C(C(=O)O)=C(CSc3cn[nH]n3)CS[C@H]12)c1ccc(O)cc1 | . | -13 | . | . | . | .
N#Cc1nc(-c2ccccc2)oc1NCCN1CCCCC1 | -80% | 0 | 6% | -16% | -4% | -72*
COc1cc(NC(=O)C2C3C=CC(C3)C2C(=O)O)c(OC)cc1Cl (stereo not drawn) | i | 4 | -5% | -1% | 15% | -86*
COc1cc([N+](=O)[O-])cc(/C=N/NC(=O)Cn2cncn2)c1O | i | -26 | ? | . | ? | -76*
CCn1c(=O)n(CC)c2cc(S(N)(=O)=O)c(C)cc21 | i | -6 | -10% | 5% | 10% | -17
COc1ccc(-c2cc(=O)[nH]c(=S)[nH]2)cc1 | i | 6 | 6% | 5% | 5% | -50*
COc1cccc(C#Cc2c(C=O)n(C)c3ccccc23)c1 | -11% | 56* | . | . | -11% | 69
O=C(COC(=O)CNC(=O)c1ccc(Br)o1)Nc1ccccc1OC(F)F | i | 1 | -2% | 12% | 22% | -2
CCOC(=O)C1CCN(C(=O)Cn2ncc3c([nH]c4ccccc43)c2=O)CC1 | -10% | -6 | 8% | . | -1% | -10
